Measurements from PubChem BioAssay (NCI).
The panel holds about 79,000 compounds, 15% with a hit somewhere; the sample as a whole holds those more often. Unmarked numbers belong to inactive results. The source made the active and inactive calls. Cut-off read from the data, not from the text of the source: active = growth inhibition above about 70%; inactive = the rest.

How the values were obtained:
[1] = NCI Yeast Anticancer Drug Screen. Data for the rad50 strain (AID 155);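 note: 0% = growth of vehicle-only cultures of the same strain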; conditions: S. cerevisiae rad50 strain growth inhibition; at 50.0 µM; stronger effect = higher value
Procedure, shortened: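 Relative growth inhibition (compound vs vehicle) was measured in yeast with a defined repair-gene alteration.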

[2] = NCI Yeast Anticancer Drug Screen. Data for the mec2-1 strain (AID 157); conditions: S. cerevisiae mec2-1 strain, at 50.0 µM, stronger effect = higher value
Procedure, shortened: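 Strain: mec2-1 (DNA repair/cell cycle alteration). Compound exposure, then growth measured; inhibition expressed relative to vehicle.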

[3] = NCI Yeast Anticancer Drug Screen. Data for the sgs1 mgt1 strain (AID 161);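 note: 0% = growth of cultures given vehicle only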; conditions: S. cerevisiae sgs1 mgt1 strain, at 50.0 µM, stronger effect = higher value
Procedure, shortened: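 Inhibition of yeast growth, normalised to vehicle-treated controls, is reported for a strain bearing genetic alterations in DNA damage repair.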

[4] = NCI Yeast Anticancer Drug Screen. Data for the cln2 rad14 strain (AID 165);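 note: 0% = growth equal to vehicle treated cultures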; conditions: S. cerevisiae cln2 rad14 strain, at 50.0 µM, stronger effect = higher value
Procedure, shortened: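 Compounds are applied to the cln2 rad14 yeast strain, and growth is then compared with that of vehicle-treated cultures to give inhibition.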

[5] = NCI Yeast Anticancer Drug Screen. Data for the bub3 strain (AID 167); conditions: S. cerevisiae bub3 mutant strain, at 50.0 µM, stronger effect = higher value
Procedure, shortened: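 Screening used yeast with an engineered genetic alteration affecting cell cycle control. Compound-exposed cultures were compared with vehicle cultures, and reduced growth was taken as inhibition.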

[6] = NCI Yeast Anticancer Drug Screen. Data for the mlh1 rad18 strain (AID 175); conditions: S. cerevisiae mlh1 rad18 strain growth inhibition; at 50.0 µM; stronger effect = higher value
Procedure, shortened: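 Read-out is yeast growth inhibition, calculated against vehicle-only controls. The compound was applied to a strain engineered with DNA damage repair alterations.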

Compound	growth inhibition [1]	growth inhibition [2]	growth inhibition [3]	growth inhibition [4]	growth inhibition [5]	growth inhibition [6]
O=c1[nH][nH]c(=O)c2c1ccc1oc3ccccc3c12	-13.8%	0.55%	-20.7%	28.2%	2.55%	4.4%
OCN(CO)c1ccc2c(c1)Cc1cc(Cl)ccc1-2	0.35%	-24.1%	-2.2%	22.4%	13.1%	12.7%
CN(C)C=Nc1ccn(CCO)c(=O)n1	21.6%	-16.9%	23.6%	19.1%	21.9%	33.2%
Cc1c(C)n(C)c(=S)n(C)c1=S	4.95%	4.15%	5.8%	31.6%	1.85%	8.65%
C/C(=N/NC(=S)NNC(=S)N(C)c1ccccc1)c1nccc2ccccc12	85.8% (active)	87% (active)	86% (active)	79.2% (active)	76.6% (active)	79.8% (active)
CSCCC(NCc1c(O)ccc2ccc(=O)oc12)C(=O)O (stereo not drawn)	-35.6%	-9.1%	-27.9%	7.45%	0.95%	-38%
CCOP(=O)(Cc1ccc(CP(=O)(OCC)OCC)n1C)OCC	-6.15%	-7.5%	-13.7%	17.4%	-4.7%	15.1%
CCOC(=O)/C=C/c1ccc(OCC)cc1	-2.4%	2.55%	-7.15%	-17.2%	-1.35%	-21%
COC(=O)C(=O)c1c(-c2cccnc2)[nH]c2ccccc12	7.3%	-7.1%	1.05%	-9.05%	13.2%	4%
CC[C@]12CCCN3CCc4c(n(c5ccccc45)C(=O)C1)[C@@H]32	-25.9%	-23.2%	-49.1%	29.4%	-25.6%	31.1%
CCc1cccc(C(=O)O)c1N	26.4%	5.75%	15.7%	3.65%	-3.75%	0.9%
CCCN(CCCCC(NC(C)=O)C(=O)NCc1ccccc1)C(=O)NC (stereo not drawn)	-26.9%	-27.8%	-13.1%	17.9%	-18.9%	-14.5%
CN(C)CCN=C1Nc2ccccc2C(=S)N2CSCC12 (stereo not drawn)	-0.75%	17.1%	-10.4%	-2.05%	5.85%	11.9%
O=Cc1ccnc2ccccc12	0.9%	1%	6.25%	4%	-3.55%	6.85%
CCCCSc1nc2ccc(N=Cc3ccccc3O)cc2s1	-19.6%	-11.2%	-4.45%	-17.7%	-5.75%	-22.4%
N#C/C(=C\c1ccc2ccccc2c1)c1ccccc1	37.9%	14.9%	12.8%	17%	25.7%	52%
c1ccc(-c2ccc(-c3ccccc3)cc2)cc1	-14.5%	-9.4%	-15.1%	-15.2%	18.6%	-30.9%
CC(=[N-])CC(C)=O.O=C(CC(=Nc1ccccc1)c1ccccc1)c1ccccc1.[Cu+]	-21.2%	-7.5%	1.6%	29.3%	-3.45%	16.2%
CC(C)(C#N)NC(=O)NC(C)(C)C(N)=O	-4.1%	2.25%	-3.25%	-50.2%	9.5%	-1.4%

Compound	growth inhibition [1]	growth inhibition [2]	growth inhibition [3]	growth inhibition [4]	growth inhibition [5]	growth inhibition [6]
C(=C(c1ccccc1)c1ccccc1)N1CCOCC1	-2.3%	-5.5%	4.7%	-52%	-20.1%	1.2%
C=C(Cl)COc1ccc(OCC(=C)Cl)cc1	19.3%	-17.1%	31.8%	22.6%	42%	1.15%
Cc1ccc(N=Nc2ccc(C)cc2NC(=O)c2ccc(Cl)c(Cl)c2)cc1	-9.6%	-11.2%	-12%	-13.1%	7.8%	-20.4%
Nc1c(N2CCCCC2)c(=O)nc2[nH]/c(=C\c3ccco3)c(=O)n12	5.45%	-26.1%	10.9%	-21.4%	8.8%	-7.6%
CCOC(=O)c1cnc2cc3c(cc2c1Nc1cccc(C)c1C)OCO3	-9.9%	-7.35%	-16.4%	-13%	3.5%	-6.6%
CC1CCCC2(CC[N+](C)(CCC[N+](C)(C)C)CC2)C1 (stereo not drawn)	-9.5%	-7.95%	-16.2%	15.1%	-41%	-1.7%
O=C(CSc1nnc(Cc2ccccc2)o1)Nc1ccc([N+](=O)[O-])cc1	11.2%	15.1%	5.65%	10.5%	19%	-7.15%
O=C(c1ccccc1)c1c(O)c2ccccc2oc1=O	-13.6%	-24%	-7.95%	-16.8%	-4.45%	-4.5%
CCc1c(NCCO)c(C(=O)NCCO)c2nc3ccccc3n2c1NCCO	2.2%	9.65%	-3.1%	-14.1%	-7.3%	11.8%
C=C(Cl)C(=C)CCC(Cl)C(C)C (stereo not drawn)	-6.15%	-9.4%	1.6%	20.6%	0.25%	0.55%
COC(=O)/C(=C/c1ccccc1)N(C(C)=O)C(C)=O	0.05%	-1.6%	10.3%	-1.5%	13.4%	8.5%
CCC1(C#CCN2C(=O)c3ccccc3C2=O)C=CC2(CC1)OCCO2 (stereo not drawn)	10.2%	18.2%	26.2%	0.6%	2.5%	48.9%
CN(C)C(=O)NCc1cccnc1	-21.8%	10.9%	0.35%	-78.2%	-3.45%	-10.7%
CC(C)(C(=O)O)C(=O)O	6.9%	3.25%	0.6%	8.2%	21.4%	3.1%
CCOC(=O)c1c(SCCO)n(-c2ccccc2)c(=S)n(-c2ccccc2)c1=O	-22.7%	-25.2%	-22.7%	1.75%	-13.3%	-19.4%
C#CC(OC(=O)c1cc([N+](=O)[O-])cc([N+](=O)[O-])c1)C1OC(C)(C)OC1C1COC(C)(C)O1 (stereo not drawn)	27%	26.4%	57.1%	-1%	7.25%	58.5%
C=CCNC(=S)/N=C/C(C(=O)Nc1ccccc1)=C(/C)O	-55.6%	-18.1%	-41.2%	-27.2%	-50.9%	-20.6%
O=S(=O)(c1ccc(Cl)cc1)c1ccccc1C1=NCCN1	-37.8%	-44.9%	-5.7%	6.3%	-43.8%	-23.8%
C=CCNC(=O)/C(C)=C(\C)c1ccc(F)cc1	4.15%	6%	3.2%	-17.7%	2.5%	-4.7%
